Among the data in PubChem BioAssay (NCATS) are activation and Potency values, retold here.

“And” between values parts separate entries of the source, which are not always exact repeats. Identical values can stand only once. Results filed as inconclusive are left out. The source made the active and inactive calls.

The nature of the first experiment: qHTS assay for small molecule activators of the p53 signaling pathway (AID 651743; active = well fitted activation curve with a large enough effect in the signal ratio, not every such curve was filed as active; the % refers to the signal ratio; note: potency is the fitted concentration of half-maximal effect; for activation: series mostly up to about 92 µM; % of control where 0% means no effect). As to conditions: HCT-116 p53RE-bla, beta-lactamase FRET ratio, 16 h; activation: active compounds read high. A digest of the protocol:
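Cell-based beta-lactamase reporter (p53 response elements, HCT-116 background). After a 5-hour preincubation, cells received compound for 16 hours at 37 C; substrate development ran 2 hours at room temperature.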
For orientation: In qHTS, concentration-response curves come from the screen itself.
Take `Nc1ccc(O)c(C(=O)O)c1`: the activation was 0.238% (inactive) and -1.06% (inactive).
On the same count and under the same terms, next, `C#C[C@]1(O)CC[C@H]2[C@@H]3CCc4cc(O)ccc4[C@H]3CC[C@@]21C`: 11.3% (inactive) and 11.7% (inactive).
With `COc1cc(/C=C/C(=O)CC(=O)/C=C/c2ccc(O)c(OC)c2)ccc1O`, the Potency was 31.6 µM (active).

A further experiment can be described thus: qHTS assay for small molecule activators of the nuclear factor-kappa B (NF-kB) signaling pathway (AID 651749; active = well fitted activation curve with a large enough effect in the signal ratio; the % refers to the signal ratio; note: series mostly up to about 77 µM; % of control where 0% means no effect). As to conditions: NF-kB-bla ME-180 cells, beta-lactamase FRET ratio, 16 h; active compounds read high. A digest of the protocol:
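Screening used 2,000 ME-180 reporter cells per well exposed to pinned compound (23 nL) or DMSO; after 16 hr at 37C, beta-lactamase expression under NF-kB control was assessed through FRET.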
As to `Nc1ccc(O)c(C(=O)O)c1`, the activation is -0.163% (inactive) and 0.962% (inactive).
Same read-out and setting: with `C#C[C@]1(O)CC[C@H]2[C@@H]3CCc4cc(O)ccc4[C@H]3CC[C@@]21C` the figure was 2.58% (inactive) and -0.453% (inactive).
Same read-out and setting: next, `O=C(OCc1ccccc1)c1ccccc1`: 0.212% (inactive).
